According to the supplement of paper PMC13380429:
Values without a mark were called inactive.

Each molecule was assayed on Vero E6 infected with SARS-CoV-2 (assay: inhibition of SARS-CoV-2 cytopathic effect; higher = more antiviral protection, active = above 15). Details: 100 nM; 48 h.

Row | Structure (SMILES) | inhibition of SARS-CoV-2 cytopathic effect [%]
1 | C[C@@H](N[C@H]1CCCC[C@@H]1NC(=O)c1ccc(Cl)cc1)c1cccc2ccccc12 [Calhex-231] | 1.31
2 | CC(C)Oc1ccc(-c2nc(-c3cccc4c3CC[C@H]4NCCC(=O)O)no2)cc1C#N | 0.51
3 | CC(C)(C(=O)O)c1ccc(C(=O)CCCN2CCC(OC(c3ccccc3)c3ccccc3)CC2)cc1 [carebastine] | -0.91
4 | CCCCCCCCCCCCCCCC(=O)OC(C)C [isopropyl-palmitate] | 0.66
5 | Cc1cccn2c(=O)c(/C=C(\C#N)c3nc4ccccc4s3)c(Oc3ccc(F)cc3)nc12 | -1.07
6 | Cc1ccccc1C(C(=O)NC1CCCCC1)N(C(=O)Cn1ccnc1C)c1cccc(F)c1 (stereo not given) | 0.77
7 | NC1=NCC2c3ccccc3Cc3ccccc3N12 (stereo not given) [epinastine] | 0.71
8 | CCC1(c2c[nH]cn2)Cc2ccccc2C1 [atipamezole] | 0.58
9 | COc1cc(O)c(C(=O)c2ccccc2)cc1S(=O)(=O)O [sulisobenzone] | -0.05
10 | O=C([O-])CN1CCN(CC(=O)[O-])CCN([C@H](CO)[C@H](O)CO)CCN(CC(=O)[O-])CC1.[Gd+3] (racemic) [gadobutrol] | 0.03
11 | c1cnc2c([O][Ga]([O]c3cccc4cccnc34)[O]c3cccc4cccnc34)cccc2c1 [gallium-triquinolin-8-olate] | -0.49
12 | CN(C)CC[C@H](CSc1ccccc1)Nc1ccc(S(=O)(=O)NC(=O)c2ccc(N3CCN(Cc4ccccc4-c4ccc(Cl)cc4)CC3)cc2)cc1[N+](=O)[O-] | -6.74
13 | CCOC(=O)[C@@](C)(N)Cc1ccc(O)c(O)c1 [methyldopate] | -0.9
14 | O=C1NCCN1c1ncc([N+](=O)[O-])s1 [niridazole] | -4.84
15 | COc1ccc(C(=O)NCc2cccnc2)cc1C(=O)NCc1cccnc1 [picotamide] | 0.96
16 | CNc1cc2[nH]c(=O)n(-c3ccc(NC(=O)NS(=O)(=O)c4ccc(Cl)s4)cc3)c(=O)c2cc1F [elinogrel] | -3.68
17 | COc1cc(C[C@H]2C(=O)OC[C@@H]2Cc2ccc(OC)c(OC)c2)ccc1O [arctigenin] | -2.78
18 | CCN(CC)C(=O)/C(C#N)=C/c1cc(O)c(O)c([N+](=O)[O-])c1 [entacapone] | -1.61
19 | NS(=O)(=O)c1cc2c(cc1Cl)N=C(CSCc1ccccc1)NS2(=O)=O [benzthiazide] | 0.52
20 | O=c1sn(-c2cccc3ccccc23)c(=O)n1Cc1ccccc1 [tideglusib] | -1.32

Row | Structure (SMILES) | inhibition of SARS-CoV-2 cytopathic effect [%]
21 | C#C[C@]1(OC(=O)CCCCCC)CC[C@H]2[C@@H]3CCC4=CC(=O)CC[C@@H]4[C@H]3CC[C@@]21C [norethisterone-enanthate] | 0.91
22 | O=C(O)C(O)C(O)C(=O)O (stereo not given) [tartaric-acid] | -5.86
23 | O[C@H]1CC[C@H](Nc2nc(-c3ccccc3)nc3[nH]ccc23)CC1 | -4.27
24 | O=C(NCC(=O)N1CCCC1)Nc1ccc2cnccc2c1 | 0.13
25 | CC1(C)NC(=O)N(c2ccc([N+](=O)[O-])c(C(F)(F)F)c2)C1=O [nilutamide] | 0.03
26 | CC(=O)CC(=O)O [lithium-acetoacetate] | 1.48
27 | Cc1ncc(Cl)cc1NCc1ccc(C(=O)N[C@@H](CC2CCCC2)C(=O)NC2CC2)s1 | -0.53
28 | CCCC(=O)Nc1cccc(NC(=O)c2ccccc2Br)c1 | 0.94
29 | CCCCCCCCCCCCCCOc1ccc(C(=O)O)o1 | 1.46
30 | Cn1c(-c2ccccc2)nnc1S(C)(=O)=O | 0.33
31 | CCCOc1ccc2[nH]c(NC(=O)OC)nc2c1 [oxibendazole] | -0.63
32 | CC[N+]1(C)CCCC(OC(=O)C(O)(c2ccccc2)c2ccccc2)C1 (stereo not given) [pipenzolate] | -2.48
33 | CCCn1c(=O)c2[nH]c(-c3cnn(Cc4cccc(C(F)(F)F)c4)c3)nc2n(CC)c1=O | 2.16
34 | C[n+]1cccc(C(=O)[O-])c1 [trigonelline] | 1.81
35 | O=C(O)Cc1sc(-c2ccccc2)nc1-c1ccc(Cl)cc1 [fentiazac] | -1.78
36 | Oc1ccc2[nH]cc(C3=CCNCC3)c2n1 | -4.05
37 | CC(=O)Nc1ccc(C(=O)O)cc1 [acedoben] | 1.58
38 | O=C(Oc1ccccc1C(=O)O)c1ccccc1O [sasapyrine] | -2.49
39 | CC[C@]12CCCN3CCc4c(n(c5ccccc45)[C@@](O)(C(=O)OC)C1)[C@@H]32 [vincamine] | 0.98
40 | Cc1cn([C@H]2C=C[C@@H](CO)O2)c(=O)[nH]c1=O [stavudine] | 4
